Rows were chosen to be rich in hits. Some 7.3% of all compounds tested hit in one or more screens of this group.
Tau fluor cs: counter-screen for tau fibril formation inhibitors; tau K18 P301L Alexa594 fluorescence, heparin fibrillization; Potency, µM (top dose mostly 57.7 µM), without a hit: at the top dose activity change, negative = decrease; 280,000 tested, 0.93% active; AID 1463; also: nearly all actives have a fitted effect of over 55% in size
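Human tau K18 P301L (15 uM unlabeled, 0.24 uM Alexa 594-labeled) in 100 mM sodium acetate pH 7 with 20 uM heparin, 6 hr at 37 C. ThT 30 uM added, 1 hr ambient; Alexa 594 FP and total fluorescence read at 555/632 nm.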
Gal4-VP16 FLuc: inhibits Gal4-VP16 luciferase reporter, ROR gamma counter-screen. Drosophila S2 Gal4-VP16 UAS-luciferase, luminescence, 20 h. Potency, µM (doses to about 53.6 µM), for inactives: at the highest dose activity, negative = inhibition, usual class: inhibitors. 310,000 tested, 3.5% active. AID 2546;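 also: Gal4-VP16 expression switched on by copper sulfate through the metallothionein promoter; nearly all actives have a fitted effect of over 50% in size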
Tau fibril ThT: inhibitors of human tau fibril formation, thioflavin T binding; recombinant tau K18 P301L, heparin-induced fibrillization, ThT fluorescence; P10636; 270,000 tested, 2.1% active; AID 1460; Potency, µM (top dose mostly 57.4 µM), for the others: at the top dose activity, negative = inhibition, hits mostly inhibitors; also: nearly all actives have a fitted effect of over 55% in size
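Fibril formation assay: tau K18 P301L at 15 uM with trace Alexa 594 label, heparin inducer 20 uM, pH 7 sodium acetate buffer, 37 C for 6 hr; endpoint ThT signal.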
Tau fibril FP: inhibitors of human tau fibril formation | P10636 | K18 P301L tau heparin fibrillization, Alexa594 FP, 6 h | Potency, µM (top dose mostly 57.7 µM), for the others: top-dose activity, negative = inhibition, hits mostly inhibitors | 280,000 tested, 0.39% active | AID 1468; also: nearly all actives have a fitted effect of over 55% in size
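Human tau K18 […] P301L fragment, 15 uM unlabeled plus 0.24 uM Alexa 594-labeled tau (final), with compound and 20 uM heparin in 100 mM sodium acetate pH 7; 6 hr at 37 C, then Alexa 594 FP read.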
RORgamma inh: inhibitors of mouse ROR gamma transcriptional activity; P51450; Drosophila S2 Gal4-RORgamma UAS-luciferase reporter, 20 h; Potency, µM (series often up to 53.6 µM), for the others: top-dose activity change, negative = inhibition, usual class: inhibitors; 310,000 tested, 5.4% active; also: nearly all actives have a fitted effect of over 60% in size
Target sequence (P51450 whole entry, looked up, the tested form may be a part): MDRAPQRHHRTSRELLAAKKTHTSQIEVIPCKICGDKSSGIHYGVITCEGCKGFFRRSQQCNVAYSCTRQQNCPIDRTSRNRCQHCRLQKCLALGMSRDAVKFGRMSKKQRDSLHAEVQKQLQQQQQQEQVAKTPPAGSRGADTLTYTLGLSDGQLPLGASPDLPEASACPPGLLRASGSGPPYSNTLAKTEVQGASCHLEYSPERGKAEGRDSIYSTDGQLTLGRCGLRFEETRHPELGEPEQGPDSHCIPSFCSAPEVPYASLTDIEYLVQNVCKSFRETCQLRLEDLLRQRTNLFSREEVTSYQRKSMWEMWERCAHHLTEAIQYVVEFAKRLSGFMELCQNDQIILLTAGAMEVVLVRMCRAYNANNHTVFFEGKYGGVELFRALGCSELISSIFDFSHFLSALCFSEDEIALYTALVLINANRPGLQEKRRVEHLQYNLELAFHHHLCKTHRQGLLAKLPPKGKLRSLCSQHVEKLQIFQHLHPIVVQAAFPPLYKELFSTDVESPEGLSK
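Read-out: Photinus luciferase luminescence; inhibitors lower reporter signal. Insect Schneider cells with Gal4-ROR gamma fusion under metallothionein promoter, UAS reporter; 700 uM final copper sulfate induction, 20 hr, ambient temperature.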
Active calls of the source: *; ? = inconclusive; . = no result given; [ ] = another dose, or the depositor's remark. Calls follow the shape of the dose curve; as a rule, active = well fitted curve in the direction sought with a large enough effect; inconclusive = small, poorly fitted or top-dose-only effect, or another doubt; inactive = no such curve, though single readings can be large; an effect the other way counts as inactive or inconclusive. % is scaled to controls: 0 for no effect and ±100 for the full control effect; potency is read from the fitted curve at half-maximal effect.

SMILES	Tau fluor cs	Gal4-VP16 FLuc	Tau fibril ThT	Tau fibril FP	RORgamma inh
O=C(Nc1ccccn1)C1(c2ccccc2)CCCC1	-5.3%	20µM*	-3.0%	-2.4%	-11.7%
Cc1ccc(C(=O)N(CCCN(C)C)c2nc3ccc(Cl)cc3s2)cc1C	-29.4%	17.8µM*	-12.9%	-7.0%	10µM*
CC(=O)Nc1nc(-c2ccc3ccccc3c2)cs1	.	?	.	.	-23.0%
CN1CCN(C(=S)NC(=O)c2ccc(Br)cc2)CC1	-14.7%	1.12µM*	-8.5%	-10.9%	0.891µM*
Cc1ccc(C(=O)Nc2nnc(-c3ccco3)o2)cc1C	-9.2%	0.891µM*	-9.7%	-4.8%	0.631µM*
COc1ccc(C(=O)Nc2ccc3c(c2)CCCN3S(=O)(=O)c2ccc(C)cc2)cc1	?	.	9.3%	-15.3%	.
Cc1cc(C)cc(NC(=S)N2CCC(c3nc4ccccc4s3)CC2)c1	-20.9%	11.2µM*	-6.7%	-0.8%	4.47µM*
COc1ccc(-c2nc3oc4cc(OC)ccc4c(=O)c3c(=O)n2Cc2ccco2)cc1	-3.2%	-2.8%[0.365 µM]	?	-3.9%	-23.5%
CC(=O)Nc1cccc(NC(=O)Nc2ccc(C(C)=O)cc2)c1	3.5%	0.2%	7.8%	0.8%	-19.0%
CC(=O)c1ccc(NC(=S)N2CCN(c3ccccn3)CC2)cc1	.	-2.7%	.	.	-9.0%
Cc1ccccc1OCCSc1nc(C)c(Cc2ccccc2)c(=O)[nH]1	-4.7%	.	-5.3%	-2.1%	.
O=C(Nc1cccc(O)c1)c1cc(-c2ccco2)on1	-21.8%	?	-22.4%	-6.2%	12.6µM*
Cc1ccccc1C(=O)N/N=C/c1ccsc1C	-3.9%	-5.6%	-0.9%	-5.2%	17.4%
COc1ccc(C2/C=C\CN(C(=O)C3CC3)[C@H](Cc3ccccc3)C(=O)N2Cc2ccc(F)cc2)cc1 (some centres not stated)	2.8%	-19.7%	-8.9%	-0.4%	11.2µM*
Cc1ccccc1Cn1cc(S(=O)(=O)c2ccc(Cl)cc2)c(=O)c2cc3c(cc21)OCO3	1.2%	.	5.9%	3.3%	.
COc1cc2nc(NC(=O)c3ccccc3)sc(=O)c2cc1OC	.	-6.3%	.	.	-40.8%
CCOC(=O)c1cc(NC(=O)c2ccc(Cl)cc2)c(=O)n2c1oc1ccccc12	-24.8%	.	-16.2%	-7.0%	.
O=C(Nc1ccccc1[N+](=O)[O-])c1csnn1	-7.3%	.	-3.9%	-3.7%	.
COc1cccc(-n2c(=O)c3cc(OC)c(OC)cc3n(CC(=O)Nc3ccc(F)cc3)c2=O)c1	-4.0%	.	3.8%	?	.
COc1ccc(OC)c(NC(=O)Cn2c(=O)n(-c3ccc(Cl)cc3)c(=O)c3c(C)c(C)sc32)c1	-16.6%	.	5.2%	-15.5%	.
O=C1CC(N2CCCCCC2)C(=O)N1c1ccc2c(c1)OCO2 (configuration not stated)	-3.3%	?	?	9.5%	10µM*
COc1ccc(/C=N/NC(=O)c2ccc3ccccc3c2)cc1OS(=O)(=O)c1ccc(NC(C)=O)cc1	?	-9.6%	7.7%	12.6µM*	2.3%
C/C(=N/NC(=O)c1cc(C2CC2)[nH]n1)c1cccs1	-14.7%	10µM*	?	-13.3%	11.2µM*
O=C(NNC(=O)c1ccco1)c1cccc(Br)c1	.	?	.	.	18.9%
CCOC(CNC(=O)C(=O)Nc1cc2c3c(c1)CCC(=O)N3CCC2)OCC	.	4.1%	.	.	0.3%
COc1ccccc1CNc1cc(-c2ccccc2C(F)(F)F)ncn1	.	7.3%	.	.	12.3%
O=C(Nc1ccc(S(=O)(=O)N2CCOCC2)cc1)c1ccc(S(=O)(=O)N2CCOCC2)cc1	.	-8.2%	.	.	10.1%
Cc1ccc(NC(=O)NC2CCCCC2)c(C)c1	10.3%	10.1%	8.9%	-0.2%	14.1%
Cc1cccc(-n2c(Cn3nc(C)c([N+](=O)[O-])c3C)n[nH]c2=S)c1	-3.8%	-4.7%	-12.2%	-0.6%	11.2µM*
CC(C)n1c(-c2ccc(C(C)(C)C)cc2)n[nH]c1=S	-10.1%	10µM*	-6.2%	-4.3%	4.47µM*

Screens: PubChem, National Center for Advancing Translational Sciences (NCATS)
